# Experimental data reported in ChEMBL document CHEMBL3988442, “University of Dundee, Small-Polar-MMV Screening Library” (2021).
# Hit rate of the full screen: of about 48,000 compounds, about 13,000 (27%) showed an effect of 50% or more. The list shows a part of the results.
# Tested on: Wolbachia pipientis
# Experiment: Anti-Wolbachia Cell-Based Screen
# Format: functional
# Parameters: scale not given: in the data most compounds retested in dose-response had high values
# Conditions: 5 µM
row,Structure (SMILES),Percent Effect
1,CNC(=O)c1cn2cc(-c3cccc(Cl)c3)n(CC3CC3)c(=O)c2n1,-6.691%
2,Cc1c(C(=O)NCC2CCN(Cc3ccco3)C2)[nH]c2ccccc12 (stereo not given),19.49%
3,N#Cc1ccsc1C(=O)N1CCCN(Cc2cscn2)CC1,105.7%
4,c1ccc(CCn2cc(-c3nc(CN4CCOCC4)no3)nn2)cc1,7.795%
5,CN(C)C(Cn1ccnc1-c1ccccc1C(=O)O)c1ccccc1Cl (stereo not given),-23.61%
6,Oc1nnc(-c2cccs2)c2sc(N3CCCC3)nc12,-2.433%
7,O=C(Cc1ccc2c(c1)CCCC2)N[C@@H]1CC[C@@H](n2ccnc2)[C@@H]1O,128.7%
8,O=C(NC1CC(F)(F)C1)[C@]12COC[C@H]1CN(Cc1ccsc1)C2,-6.897%
9,Cc1nc(Nc2cnccn2)cc(C2CCCN2)n1.Cl (stereo not given),92.06%
10,O=C(O)C(F)(F)F.O=C(O)C(F)(F)F.O=C1COC2(CCN(Cc3cccs3)CC2)CN1c1cccnc1,97.28%
11,O=C1NC2(CCN(C(=O)Cc3ccsc3)CC2)CC1c1ccccc1 (stereo not given),6.926%
12,CCC(C)N1CCc2nc(N3CCCC3)nc(NC(C)C)c2C1 (stereo not given),120.2%
13,CNC(=O)CCc1cc(C2CCCCN2C(C)C)nc(C)n1 (stereo not given),119%
14,CC[C@@H]1N(Cc2ccc(F)cc2)CCC[C@]12CCC(=O)N2CCOC.O=C(O)C(F)(F)F,105%
15,O=C(CCNC(=O)NC1CCN(C2CC2)CC1)NCc1ccccc1,-15.75%
16,CCOc1ncccc1NC(=O)N1CCCCCC1,3.505%
17,O=C(C1CCCO1)N1CCC2(CC1)COCCN(Cc1ccncc1)C2.O=C(O)C(F)(F)F.O=C(O)C(F)(F)F (stereo not given),-9.895%
18,Cc1nc(CN2CCN(C(C)C(=O)NC3CCCC3)CC2)cs1 (stereo not given),-11.13%
19,CC(C)(C)c1n[nH]cc1CNCC1CCN(C2CC2)C1.Cl (stereo not given),3.787%
20,CC(CCNC(=O)NCCNc1cnccn1)c1ccccc1 (stereo not given),0.7277%

row,Structure (SMILES),Percent Effect
1,COc1cccc2c1OCC(CNC(=O)Cc1csc(C(C)=O)c1)C2 (stereo not given),-8.032%
2,CS(=O)(=O)CCSCc1ccc(Br)c(F)c1,-8.514%
3,Cc1cnc(N2CCC(OCCN3CCCCC3)C2)nc1C (stereo not given),11.15%
4,CC(C)=CCN1C[C@H]2CC[C@@H]1CN(C(=O)Cn1c(C)cc(C)nc1=O)C2,-7.163%
5,CN1CCOCC12CCN(c1ccc(C#N)cc1)CC2.O=C(O)C(F)(F)F,-6.092%
6,c1cnn(CCN2CCOC(Cn3cccn3)C2)c1 (stereo not given),108.3%
7,COc1cccc(CN2CCN(CC(C)C)C(=O)C2C)c1O (stereo not given),-13.51%
8,Cc1cc2cc(C(=O)N[C@@H]3CC[C@@H](N4CCOCC4)[C@@H]3O)ccc2o1,-19.97%
9,CCn1cnnc1CNC(=O)N(C)Cc1cccc(Cl)c1Cl,-4.031%
10,CC(C(=O)N1CCn2cncc2C1)N1C[C@@H](C)O[C@@H](C)C1 (stereo not given in full),4.778%
11,CCn1ccc(C(=O)N2CCOC(c3nc(-c4cccs4)no3)C2)n1 (stereo not given),106.6%
12,Cc1cc(C)cc(CN2CCN(Cc3ccc4nonc4c3)CC2=O)c1,-1.635%
13,Cc1cccc(CN2CCN(Cc3ccccc3)CC(O)C2)n1 (stereo not given),-8.122%
14,CN(C)c1cccc(C(=O)N2C[C@H]3CC[C@@H]2CN(C(=O)C2CCC2)C3)c1,-25.57%
15,CCN(CC)C(=O)[C@@H]1C[C@@H](N)CN1C(=O)c1cc2c([nH]c1=O)CCC2,-5.971%
16,N#CCCn1cnc2c(Br)cc(Br)cc2c1=O,26.83%
17,COc1cc(-c2nc3c([nH]2)CCCNC3=O)ccc1O,101.7%
18,Cc1nonc1C1CCCN1CCC(=O)N1CCc2ccccc2C1 (stereo not given),3.529%
19,Cc1ccc(CNCC2CCCn3ccnc32)s1 (stereo not given),-4.636%
20,CCOCC1CC2(CCN(C(=O)c3ccccn3)CC2)CO1.O=C(O)C(F)(F)F (stereo not given),-17.18%

row,Structure (SMILES),Percent Effect
1,O=C(CSCc1ccncc1)N(Cc1ccsc1)C1CC1,10.91%
2,CC(=O)c1c(F)cccc1N1CCC(NS(=O)(=O)c2ccccc2)CC1,-17.75%
3,CC(C)(C)n1ncc2c(=O)n(CC(=O)NCc3ccco3)cnc21,3.142%
4,OC(CNC1CCSCC1)c1cccc(OCc2ccccc2)c1 (stereo not given),91.01%
5,Cc1cccnc1CN1CC[C@H](Oc2cccc(F)c2)[C@@](C)(O)C1,112.2%
6,O=C(CCO)N1CCOC2(CCCN(C(=O)c3ccco3)C2)C1 (stereo not given),-2.214%
7,O=C(c1nc(=O)[nH][nH]1)N1CCCC(c2cc(C(F)(F)F)[nH]n2)C1 (stereo not given),-1.931%
8,CCN1CC2(CCC1=O)CCN(C(=O)C(O)c1cccc(Cl)c1)CC2 (stereo not given),-4.5%
9,CCN1CC2(CCN(CC3COCCO3)CC2)OC1=O (stereo not given),-23.81%
10,COc1ccc(C(=O)NCC(c2cccn2C)N2CCN(C)CC2)cc1 (stereo not given),104.9%
11,COCCc1noc(CNC2CCCN(c3cccnn3)C2)n1 (stereo not given),6.075%
12,COCCn1cncc1CN1CCCC(C)(c2ccccc2)C1 (stereo not given),-12.89%
13,CCN(Cc1nc(COC)no1)Cc1ccccc1OCC(=O)O,10.36%
14,CCn1cc(CN2CCCC(c3[nH]ncc3S(C)(=O)=O)C2)cn1 (stereo not given),1.783%
15,CC(=O)c1c(F)cccc1N1CCC(C(N)=O)CC1,16.85%
16,O=C(Cc1nc(-c2ccncc2)n[nH]1)NCCCN1CCOCC1,108.4%
17,Cc1nccn1CCCC(=O)N1CCCN(c2cccnn2)CC1,66.22%
18,Cc1ccc(NC(=O)CCC2CC2)cc1N1CCOC1=O,-7.551%
19,CN1CCN(C[C@@H]2OC[C@H]3CN(Cc4cccc(F)c4)CC[C@H]32)CC1.O=C(O)C(F)(F)F.O=C(O)C(F)(F)F.O=C(O)C(F)(F)F,-7.407%
20,CC(C)C(C(=O)NC1CCOCC1)n1cnc2cc(F)c(F)cc21 (stereo not given),3.744%
